Sampled rows, rich in hits. Any-hit rate of the full collection: about 4.1%.
CHT allo act: CHT positive allosteric modulators, primary screen, cell-based, membrane potential dye, choline EC20; High affinity choline transporter 1 (Homo sapiens), Q9GZV3; CHT-expressing cells; stronger effect = higher value; LV-AA mutant CHT in HEK293 cells; B-score at 10 µM; 310,000 compounds, 0.49% hits; AID 488977, 2010;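 active means initial fluorescence not abnormally high and integrated response B-score, plate-corrected, over 3 SD above library mean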
CHT block: inhibitors of human choline transporter CHT; CHT-expressing cells, membrane potential dye, choline response; stronger effect = lower value; High affinity choline transporter 1 (Homo sapiens), Q9GZV3; B-score at 10 µM; 310,000 compounds, 0.86% hits;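 active means B-score over 3 SD under the library average, and starting fluorescence ratio not unusually high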;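 further: choline stimulus applied at its EC90 after an EC20 pre-addition; B-score computed on integrated fluorescence ratio after choline addition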
MEKK3 PB1 HTS: modulators of MEKK3-MEK5 PB1 binding, primary screen, biochemical, wildtype MEKK3, multiplex bead flow cytometry, Alexa488-MEK5 | Mitogen-activated protein kinase kinase kinase 3 (Homo sapiens), Q99759 | bead-based flow cytometry, Alexa488-MEK5 binding to MEKK3; actives lie on both sides; 0 = blocked by unlabeled MEK5, 100 = vehicle | binding response (% of control), % at 10 µM | 290,000 compounds, 1.4% hits;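 active means binding response more than 3 SD above or below the average of its plate-row segment, actives on both sides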;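 further: Alexa488 bead fluorescence after subtracting the streptavidin-only scavenger bead signal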
Target sequence (Q99759 whole entry, looked up): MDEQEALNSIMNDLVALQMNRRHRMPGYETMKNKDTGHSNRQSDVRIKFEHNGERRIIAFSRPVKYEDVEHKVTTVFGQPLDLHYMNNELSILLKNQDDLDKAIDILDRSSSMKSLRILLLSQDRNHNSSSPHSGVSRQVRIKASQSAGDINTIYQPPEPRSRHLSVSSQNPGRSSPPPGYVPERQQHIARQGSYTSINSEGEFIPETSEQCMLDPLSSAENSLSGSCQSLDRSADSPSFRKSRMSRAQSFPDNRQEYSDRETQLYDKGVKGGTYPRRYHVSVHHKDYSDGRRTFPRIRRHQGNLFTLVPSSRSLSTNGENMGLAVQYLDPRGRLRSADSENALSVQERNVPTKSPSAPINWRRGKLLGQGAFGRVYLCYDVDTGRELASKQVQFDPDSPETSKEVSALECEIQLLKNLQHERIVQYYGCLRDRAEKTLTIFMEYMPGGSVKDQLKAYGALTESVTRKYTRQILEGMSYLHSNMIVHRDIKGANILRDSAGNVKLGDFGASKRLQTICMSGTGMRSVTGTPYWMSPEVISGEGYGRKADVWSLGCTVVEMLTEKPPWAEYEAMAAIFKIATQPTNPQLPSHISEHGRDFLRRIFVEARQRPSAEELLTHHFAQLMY
MEKK2 WT-MEK5: modulators of MEK5 binding to wildtype MEKK2, primary screen, biochemical, multiplex bead flow cytometry, Alexa488-MEK5; Alexa488-MEK5 binding to MEKK2 WT; actives lie on both sides; binding response (% of control), % at 10 µM; 290,000 compounds, 1.1% hits; in the data active means binding response below about 67% or above about 130%
SUMO Mot1 rescue: yeast Mot1-301 growth rescue at high temperature, primary screen, SUMOylation pathway inhibitor project, S. cerevisiae, ATP luminescence, 38.5C; S. cerevisiae Mot1-301 growth rescue; percent above DMSO median, 100 means doubled; growth rescue, % at 18.8 µM; 320,000 compounds, 1% hits; AID 2716, 2010;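 active means every valid replicate shows activation above 250% relative to neutral control wells; inactive means the rest, any valid replicate at or below 250%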;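 further: OY570 slx delta 5 strain wells were the positive control but not used for scaling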
MEKK2mut PB1 HTS: MEK5 binding signal on mutant MEKK2 PB1, primary screen, biochemical, multiplex bead flow cytometry, Alexa488-MEK5; Alexa488-MEK5 binding to MEKK2 mutant; percent response, % at 10 µM; 290,000 compounds, 0.35% hits; AID 1530, 2009; in the data active means percent response above about 24%, passing the limit was not always enough
MEKK2wt confirm: modulators of MEK5 binding to wildtype MEKK2, confirmation, biochemical, single concentration, multiplex bead flow cytometry. 5,900 compounds, 2.4% hits. binding response (% of control), % at 10 µM. AID 1892, 2009. shares compounds with MEKK3 PB1 HTS. Alexa488-MEK5 binding to MEKK2 WT; actives lie on both sides; in the data active means binding response below about 16% or above about 210%; inactive means in between
MEKK2mut confirm: mutant MEKK2 PB1-MEK5 binding signal retest – biochemical, single concentration, multiplex bead flow cytometry, confirmation. Alexa488-MEK5 binding to MEKK2 mutant. AID 1893, 2009. shares compounds with MEKK3 PB1 HTS. 5,900 compounds, 2% hits. percent response, % at 10 µM; in the data active means percent response mostly above about 71%, no sharp cut-off; inactive means mostly below about 38%;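 further: higher means compound restores mutant binding toward wildtype level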
MEKK3-MEK5 inh: MEKK3 wild-type PB1 binding to MEK5, inhibitors, confirmation, biochemical, bead multiplex flow cytometry, single concentration, wildtype; binding response (% of control), % at 10 µM; shares compounds with MEKK3 PB1 HTS; Alexa488-MEK5 binding to MEKK3; stronger effect = lower value; 5,900 compounds, 1.8% hits;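 active means binding response below 72% of control, or above a set upper limit, though filed actives all read lower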;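 further: 100% = DMSO only wells and 0% = binding blocked by excess unlabeled MEK5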
Starred values were filed as active, the others as inactive; i = inactive; nt = not tested or not shown; [ ] = dose if it differs, or a comment.

SMILES | CHT allo act | CHT block | MEKK3 PB1 HTS | MEKK2 WT-MEK5 | SUMO Mot1 rescue | MEKK2mut PB1 HTS | MEKK2wt confirm | MEKK2mut confirm | MEKK3-MEK5 inh
Cc1ccc(NC(=O)CC2SC(=Nc3ccc(O)cc3)NC2=O)cc1 (stereo not drawn) | i | i | 133* | 115 | 21 | 0 | 123 | 10 | 106
CCCCNC(=S)Nc1ccc(-c2nc3ccc(C)cc3s2)cc1 | i | i | 134* | 105 | -1 | 0 | 105 | 3 | 107
CCN(CC)C(=O)CSc1nnc(-c2ccc(O)cc2)n1CC1CCCO1 (stereo not drawn) | i | i | 136* | 133 | 8 | 11 | 104 | 5 | 106
COc1ccc(CCNC(=O)Cn2cnc3ccccc3c2=O)cc1OC | i | i | 129* | 105 | 26 | 0 | 105 | -1 | 100
COc1ccccc1C(=O)Nc1ccc2nc3n(c(=O)c2c1)CCCC3 | i | i | 103 | 105 | -9 | 7 | nt | nt | nt
COc1ccc(C(=O)NCCc2nnc3ccc(SCC(=O)NCCc4ccc(OC)c(OC)c4)nn23)cc1 | i | i | 103 | 105 | 9 | 8 | nt | nt | nt
Cc1csc(Sc2nc3c(c(=O)[nH]c(=O)n3C)n2CCCc2ccccc2)n1 | i | i | 2.0*[inhibitor] | 1.0*[inhibitor] | -7 | -21 | 91 | -10 | 93
O=C(Cc1ccsc1)NCC(=O)Nc1ccccc1Br | nt | nt | nt | nt | -18 | nt | nt | nt | nt
COc1ccc(CNCCCSc2ncccn2)cc1OC | i | i | 111 | 132 | 343 | 30* | 123 | 14 | 102
COc1ccc(C2=NOC3(CC(=O)N(c4ccc5ccccc5c4)C3=O)C2)c(OC)c1 (stereo not drawn) | i | i | 100 | 93 | -11 | -3 | nt | nt | nt
O=C(NC1CC(=O)N(c2ccc(Cl)cc2)C1)N1CCN(C(=O)c2ccco2)CC1 (stereo not drawn) | i | i | nt | nt | 0 | nt | nt | nt | nt
C=CCSc1nc2ccccc2c(=O)n1C1CCOC(C)(C)C1 (stereo not drawn) | i | i | 100 | 101 | -1 | 4 | nt | nt | nt
O=C(O)/C=C/C(=O)NC1CCS(=O)(=O)C1 (stereo not drawn) | i | i | 99 | 95 | -4 | -2 | nt | nt | nt
O=C1c2cc(Cl)ccc2OC2(CCNCC2)C12CC(c1ccc(Cl)cc1)=NO2 (stereo not drawn) | i | i | 115 | 162* | -15 | 20 | 133 | 15 | 103
COc1ccc(C(CNC(=O)Cc2ccccc2F)N2CCCCC2)cc1 (stereo not drawn) | i | i | 131* | 113 | -8 | -1 | 108 | -1 | 103
COCCNC(=S)N1CCN(c2nc(-c3ccc(F)cc3)cs2)CC1 | i | i | 107 | 105 | 9 | 2 | nt | nt | nt
COc1cc2c(cc1NC(=S)Nc1cccc(C(F)(F)F)c1)oc1ccccc12 | i | i | 102 | 153* | -12 | 19 | 126 | -7 | 101
CCN1C(=O)/C(=C/C=C2\C=CN(CC)c3ccccc32)SC1=S | i | i | 75*[inhibitor] | 42*[inhibitor] | 60 | -6 | 90 | -5 | 102
CCOC(=O)c1c(CSC(=N)N)n(-c2ccccc2)c2cc(Br)c(OC(C)=O)cc12 | i | i | 102 | 143* | -9 | 22 | 169 | 48 | 112
COc1cc(OC)c(C(=O)Nc2ccncc2)cc1OC | i | i | 101 | 109 | 15 | 4 | nt | nt | nt
CCCN(CC(=O)Nc1ccc(C(N)=O)cc1)CC(=O)Nc1ccc(Cl)cc1Cl | i | i | 134* | 106 | -7 | 1 | 101 | -3 | 101
CCN(CC(=O)Nc1ccc(NC(C)=O)cc1)C(=O)c1n[nH]c(=O)c2ccccc12 | i | i | 55*[inhibitor] | 72 | -12 | -34 | 100 | 4 | 103
N#CC1=C(N)Oc2c(ccc3cccnc23)C1c1cccnc1 (stereo not drawn) | i | i | nt | nt | -13 | nt | nt | nt | nt
COCCn1c(SCC(=O)NNC(=O)c2ccccc2)nc2ccccc2c1=O | i | i | 101 | 113 | -16 | 11 | nt | nt | nt
S=C(NCCN1CCOCC1)N/N=C/c1c2ccccc2cc2ccccc12 | i | i | 1.0*[inhibitor] | -2.0*[inhibitor] | 1 | -10 | 108 | 4 | 102
SMILES | CHT allo act | CHT block | MEKK3 PB1 HTS | MEKK2 WT-MEK5 | SUMO Mot1 rescue | MEKK2mut PB1 HTS | MEKK2wt confirm | MEKK2mut confirm | MEKK3-MEK5 inh
Cc1ccc(-c2ccc(C(=O)Nc3ccccc3)o2)c2ccccc12 | i | i | 88 | 89 | -11 | -6 | nt | nt | nt
CNC(=O)C1CCN(S(=O)(=O)c2c(C)noc2/C=C/c2ccc(OC)cc2)CC1 | i | i | 101 | 101 | 12 | 2 | nt | nt | nt
O=C(NC12CC3CC(CC(C3)C1)C2)c1cc(F)c(F)c(F)c1F | i | i | 105 | 104 | 8 | 2 | nt | nt | nt
CCOC(=O)c1ccc(NC(=O)C(=O)NCc2ccncc2)cc1 | i | i | 19*[inhibitor] | 24*[inhibitor] | -8 | -15 | 111 | 12 | 104
CCOc1ccc(NC(=O)c2ccc(NC(=O)CSc3nc4ccccc4c(=O)[nH]3)cc2)cc1 | i | i | 101 | 97 | 50 | 0 | nt | nt | nt
O=C(CN(C(=O)c1ccc(Cl)cc1Cl)N1C(=O)C2C3C=CC(C3)C2C1=O)c1ccc(F)cc1 (stereo not drawn) | i | i | 101 | 102 | 13 | 5 | nt | nt | nt
COc1ccccc1N(CN1C(=O)c2ccccc2C1=O)C(=O)c1cccc(C)c1 | i | i | 141* | 107 | 126 | 0 | -3.0*[inhibitor] | 2 | 103
O=C(NCCC1CCCCN1S(=O)(=O)c1cccs1)C(=O)Nc1cccc(F)c1 (stereo not drawn) | i | i | nt | nt | -18 | nt | nt | nt | nt
CCN1C(=O)[C@@H]2C(C(=O)c3cnccn3)=NN[C@@H]2C1=O | i | i | 86 | 82 | 256 | -4 | nt | nt | nt

Screens deposited in PubChem BioAssay by several laboratories.
